Measured values: PubChem BioAssay AID463208 (Broad Institute, 2010)

assay: inhibition of yeast nuclear histone deacetylase activity – cell lysate, fluorescence, yeast nuclear extract, mechanism study for Sdo1 growth activator project, dose response (AID 463208); conditions: yeast nuclear extract HDAC activity, fluorogenic substrate;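 active = AC50 at most tenfold above the top tested concentration; inconclusive = flat fit with 30 to 70% activity, or a poor fit; inactive = AC50 over tenfold above the top dose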

AC50, inactive:
CC(=O)N(C1CCCCC1)C1C(=O)C(=O)c2ccccc2C1=O (configuration not stated) > 50 µM, O=C(COC(=O)Cc1ccsc1)Nc1ccccc1 > 50 µM, COc1ccc(-c2c(C)sc(NC(=O)c3ccnn3C)c2C#N)cc1 > 50 µM, CCN(CC)CCCNC(=O)C1CCNCC1 > 50 µM, CCOc1ccc(C(=O)NC(=S)NCc2cccnc2)cc1 > 50 µM, Cc1ccc(Cn2c(Sc3ncccn3)nc3c2c(=O)[nH]c(=O)n3C)cc1 > 50 µM, CCSc1nnc([C@H](CCSC)NC(=O)OC(C)(C)C)o1 > 50 µM
